PubChem BioAssay (NCATS)
Inconclusive results are not listed. The source made the active and inactive calls. Calls come from the whole dose curve.

Target: Estrogen receptor (Homo sapiens) (UniProt P03372)
Assay: qHTS assay for small molecule agonists of estrogen receptor alpha signaling (AID 588514); note: nearly all actives have a fitted effect of over 70% in size
Details: ER-alpha-UAS-bla HEK293, beta-lactamase ratio, 18 h, percent of full estradiol response, vehicle zero; series mostly up to 76.8 µM
Source text: NIH Chemical Genomics Center [NCGC]
U.S. Environmental Protection Agency [EPA]
National Institutes of Environmental Health Sciences [NIEHS]
National Toxicology Program [NTP]
Estrogen receptor alpha (ER-alpha) is an important member of nuclear hormone receptors. ER-alpha plays important role in breast cancer as well as in other women's health issues. The majority of breast cancers is estrogen receptor (ER) positive and depends on estrogen for growth. There is also growing concern for some of environmental chemicals which may contribute the increasing the incidence of breast cancer. Therefore, it is important to understand the effect of environmental chemicals in ER-alpha signaling pathway.
NCGC Assay Protocol Summary
Using a beta-lactamase reporter-gene under control of the ER response element, a cell-based assay [ER-alpha-UAS-bla GripTiteTM cell-Based Assay from Invitrogen] was used to measure ER-alpha signaling pathway in agonist mode. ER-alpha-UAS-bla-GripTite HEK 293 cells were used with assay medium containing 2% charcoal/dextran treated FBS, 0.1 mM NEAA and 1 mM sodium pyruvate. Cells were cultured in this assay medium overnight in the flasks before the assay. The assay was performed in clear bottom black Greiner 1536-well plates. 17-beta-estradiol was used as a positive control in the screen. Library compounds were measured for their ability to either stimulate the reporter gene activity. Compounds were screened in a titration series in 1536-well format. […] Data was normalized relative to 17-beta-estradiol control (20 nM, 100%), and DMSO only wells (basal, 0%). Concentration-response titration points for each compound were fitted to the Hill equation yielding concentrations of half-maximal stimulation (EC50) and maximal response (efficacy) values.
qHTS protocol for ER-alpha beta-lactamase assay in agonist mode
[Step] [Parameter] [Value] [Description]
1. Reagent; 6 uL; 5000 cells/well
2. Incubation; 37 C for 4 hrs
4. Controls (17-beta-estradiol); 23 nL
- Dose response, start 1uM, 1:3 dilutions with duplicates
- Two columns with 20 and 0.5 nM (final) concentration.
5. Incubation; 37 C for 18 hrs
6. Detection reagent; 1 uL of CCF4-dye
7. Incubation; RT for 2 hrs
8. Detection; Fluorescence; Envision plate reader or Acumen plate reader

Chain of Estrogen receptor (Homo sapiens) (P03372 whole entry, looked up): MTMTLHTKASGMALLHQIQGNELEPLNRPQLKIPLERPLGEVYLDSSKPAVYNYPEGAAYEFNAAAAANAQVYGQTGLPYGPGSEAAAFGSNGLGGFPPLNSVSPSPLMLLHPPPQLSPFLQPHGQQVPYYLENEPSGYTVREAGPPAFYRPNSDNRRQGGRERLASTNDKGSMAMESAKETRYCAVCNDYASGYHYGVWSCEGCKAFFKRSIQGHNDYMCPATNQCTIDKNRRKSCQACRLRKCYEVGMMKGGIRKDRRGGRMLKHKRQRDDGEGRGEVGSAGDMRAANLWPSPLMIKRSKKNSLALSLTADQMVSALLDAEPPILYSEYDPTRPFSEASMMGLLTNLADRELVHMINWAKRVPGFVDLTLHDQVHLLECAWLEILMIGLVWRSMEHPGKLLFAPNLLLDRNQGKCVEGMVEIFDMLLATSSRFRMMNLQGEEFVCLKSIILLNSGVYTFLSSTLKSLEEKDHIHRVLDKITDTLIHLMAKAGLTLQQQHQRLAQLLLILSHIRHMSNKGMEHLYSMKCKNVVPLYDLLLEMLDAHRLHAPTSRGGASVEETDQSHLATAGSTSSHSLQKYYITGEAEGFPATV

SMILES	outcome
CC[C@H](C)C(=O)O[C@H]1C[C@@H](C)C=C2C=C[C@H](C)[C@H](CC[C@@H]3C[C@@H](O)CC(=O)O3)[C@H]21	inactive
Cc1ncc([N+](=O)[O-])n1CCO	inactive
NC(N)=NC(N)=NCCc1ccccc1	inactive
C[C@]12C=CC(=O)C=C1CC[C@@H]1[C@@H]2C(=O)C[C@@]2(C)[C@H]1CC[C@]2(O)C(=O)CO	inactive
CC1=NN(c2ccccc2)C(=O)C1	inactive
NNC(=O)c1ccncc1	inactive
Cc1noc(NS(=O)(=O)c2ccc(N)cc2)c1C	inactive
Cc1nnc(NS(=O)(=O)c2ccc(N)cc2)s1	inactive
N=C(N)c1ccc(OCCCCCOc2ccc(C(=N)N)cc2)cc1	inactive
CC(=O)[C@H]1CC[C@H]2[C@@H]3CCC4=CC(=O)CC[C@]4(C)[C@H]3CC[C@]12C	inactive
OC(Cn1cncn1)(Cn1cncn1)c1ccc(F)cc1F	inactive
